Test results as given in PubChem BioAssay (NCI).
Values joined by “and” are separate entries in the source; they are usually repeats but may differ in a detail not shown here. Identical values can stand only once. About 79,000 compounds went through this panel and 15% of them were active in at least one assay; those are over-represented in the sample as a whole. Some structures have more than one record in an assay (separate samples or runs), and their calls can disagree. Active and inactive are the calls of the source. Cut-off read from the data, not from the text of the source: active = growth inhibition above about 70%; inactive = the rest.

How the values were obtained:
[1] = NCI Yeast Anticancer Drug Screen. Data for the rad50 strain (AID 155);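 note: 0% = growth of vehicle-only cultures of the same strain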; details: S. cerevisiae rad50 strain growth inhibition, stronger effect = higher value
How it was run: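 Vehicle-treated cultures provide the reference for the growth inhibition reported for compound-exposed, repair-deficient yeast.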

[2] = NCI Yeast Anticancer Drug Screen. Data for the mec2-1 strain (AID 157); details: S. cerevisiae mec2-1 strain, stronger effect = higher value
How it was run: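 Yeast mec2-1 mutant treated with compound. Readout: growth inhibition vs vehicle controls.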

[3] = NCI Yeast Anticancer Drug Screen. Data for the sgs1 mgt1 strain (AID 161);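 note: 0% = growth of cultures given vehicle only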; details: S. cerevisiae sgs1 mgt1 strain, stronger effect = higher value
How it was run: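 Mutant yeast exposed to compound; growth scored against vehicle-only wells.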

[4] = NCI Yeast Anticancer Drug Screen. Data for the cln2 rad14 strain (AID 165);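 note: 0% = growth equal to vehicle treated cultures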; details: S. cerevisiae cln2 rad14 strain, stronger effect = higher value
How it was run: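 cln2 rad14 yeast strain; compound exposure; growth inhibition read vs vehicle controls.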

[5] = NCI Yeast Anticancer Drug Screen. Data for the bub3 strain (AID 167); details: S. cerevisiae bub3 mutant strain, stronger effect = higher value
How it was run: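 Mutant yeast screening strain plus compound; vehicle-treated cultures serve as the 0% inhibition reference.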

[6] = NCI Yeast Anticancer Drug Screen. Data for the mlh1 rad18 strain (AID 175); details: S. cerevisiae mlh1 rad18 strain growth inhibition, stronger effect = higher value
How it was run: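 Yeast w/ defined DNA-repair lesions; compound exposure; growth vs vehicle controls → % inhibition.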

[7] = at 5.0 µM (retest, dose inferred, filed as 0.5)
[8] = at 50.0 µM (retest, dose inferred, filed as 5.0)

Compound | growth inhibition [1, 7] | growth inhibition [1, 8] | growth inhibition ([1]; at 50.0 µM) | growth inhibition [2, 7] | growth inhibition [2, 8] | growth inhibition ([2]; at 50.0 µM) | growth inhibition [3, 7] | growth inhibition [3, 8] | growth inhibition ([3]; at 50.0 µM) | growth inhibition [4, 7] | growth inhibition [4, 8] | growth inhibition ([4]; at 50.0 µM) | growth inhibition [5, 7] | growth inhibition [5, 8] | growth inhibition ([5]; at 50.0 µM) | growth inhibition [6, 7] | growth inhibition [6, 8] | growth inhibition ([6]; at 50.0 µM)
O=C(O)CCCC1CCCCC1 | 0% (inactive) | 39% (inactive) | 55.1% (inactive) and 57% (inactive) | -2% (inactive) | 21% (inactive) | 37.4% (inactive) and 12.7% (inactive) | 4% (inactive) | 43% (inactive) | 43% (inactive) and 44.3% (inactive) | 4% (inactive) | 27% (inactive) | 38.4% (inactive) and 46.7% (inactive) | -1% (inactive) | 52% (inactive) | 30.5% (inactive) and 62.9% (inactive) | 2% (inactive) | 51% (inactive) | 8.95% (inactive) and 79.8% (active)
CCOC(=O)C(NC(=O)C(Cc1ccc(N(CCCl)CCCl)cc1)NC(C)=O)C(C)C (centres undefined) | -4% (inactive) | -9% (inactive) | 17.5% (inactive) and 11.7% (inactive) | -1% (inactive) | -1% (inactive) | 11.3% (inactive) and -1.25% (inactive) | -5% (inactive) | 7% (inactive) | 37.2% (inactive) and -1.2% (inactive) | -1% (inactive) | -2% (inactive) | 67.7% (inactive) and -2.95% (inactive) | -2% (inactive) | -2% (inactive) | 19.1% (inactive) and -22.9% (inactive) | -4% (inactive) | -1% (inactive) | 18.9% (inactive) and -0.25% (inactive)
COC1NC(=O)NC(=O)C1=[N+]=[N-] (centres undefined) | -152% (inactive) | -50% (inactive) | 31.6% (inactive) | -44% (inactive) | -39% (inactive) | 9.25% (inactive) | -60% (inactive) | -33% (inactive) | 1.3% (inactive) | -54% (inactive) | -55% (inactive) | 27.6% (inactive) | -58% (inactive) | -55% (inactive) | -17.7% (inactive) | -120% (inactive) | -136% (inactive) | 21.9% (inactive)
CC[C@@]1(O)C[C@H](OC2CC(N)C(O)C(C)O2)c2c(O)c3c(c(O)c2[C@H]1C(=O)OC)C(=O)c1cccc(O)c1C3=O (some centres undefined) | 63% (inactive) | 99% (active) | 78.1% (active) | 27% (inactive) | 99% (active) | 87.5% (active) | 48% (inactive) | 99% (active) | 80.2% (active) | 39% (inactive) | 99% (active) | 67.3% (inactive) | 52% (inactive) | 99% (active) | 76.7% (active) | 50% (inactive) | 98% (active) | 80.2% (active)
CCCCCCCCCCCCCCCc1cccc(O)c1O | -2% (inactive) | -7% (inactive) | 51.2% (inactive) | -2% (inactive) | 3% (inactive) | 92.1% (active) | -1% (inactive) | 27% (inactive) | 51.5% (inactive) | -4% (inactive) | -8% (inactive) | -5.3% (inactive) | 1% (inactive) | -4% (inactive) | 48.4% (inactive) | -6% (inactive) | 7% (inactive) | 82.7% (active)
CC1(C)N=C(N)N=C(N)N1CCCOc1ccc(NC(=O)c2ccc(S(=O)(=O)F)cc2)cc1 | -3% (inactive) | 12% (inactive) | 20.2% (inactive) | -6% (inactive) | 30% (inactive) | 49.5% (inactive) | -2% (inactive) | 15% (inactive) | 47.8% (inactive) | -3% (inactive) | 0% (inactive) | -9% (inactive) | -8% (inactive) | -4% (inactive) | -8.15% (inactive) | -5% (inactive) | 7% (inactive) | 21.4% (inactive)
Oc1ccc(Cl)cc1Sc1cc(Cl)ccc1O | 99% (active) and 98% (active) and 90% (active) | 100% (active) and 99% (active) | 99.3% (active) and 41% (inactive) and 99.6% (active) | 98% (active) and 94% (active) and 68% (inactive) | 100% (active) and 99% (active) | 99.5% (active) and 99.7% (active) | 96% (active) and 98% (active) and 88% (active) | 99% (active) and -8% (inactive) | 99.5% (active) and 99.6% (active) and 99.7% (active) | 98% (active) and 94% (active) | 100% (active) and 99% (active) | 99% (active) and 99.3% (active) and 99.2% (active) | 99% (active) and 88% (active) and 68% (inactive) | 100% (active) and 99% (active) | 99.3% (active) and 99.5% (active) and 99.6% (active) | 99% (active) and 89% (active) | 100% (active) and 99% (active) | 99.3% (active) and 99.5% (active) and 99.4% (active)
CCCCN1C(=O)C2C(C1=O)C1(Cl)C(Cl)=C(Cl)C2(Cl)C1(Cl)Cl (centres undefined) | 17% (inactive) | 98% (active) | 95.3% (active) | 17% (inactive) | 99% (active) | 96% (active) | 11% (inactive) | 98% (active) | 98.9% (active) | 13% (inactive) | 98% (active) | 99% (active) | 3% (inactive) | 98% (active) | 76.5% (active) | 21% (inactive) | 98% (active) | 76.7% (active)
Oc1cc[c]([Hg][Cl])cc1 | 99% (active) | 99% (active) | 99.5% (active) and 100% (active) | 100% (active) | 100% (active) | 99.5% (active) and 99.7% (active) | 100% (active) | 99% (active) and 100% (active) | 99.1% (active) and 100% (active) | 99% (active) | 99% (active) | 98.2% (active) and 99.5% (active) | 99% (active) and 100% (active) | 99% (active) and 100% (active) | 99.6% (active) and 99.7% (active) | 99% (active) | 99% (active) | 99.2% (active) and 99.3% (active)
CC(C)O.CC(C)O.OCCN(CCO)CCO.OCCN(CCO)CCO.[Ti+2] | 19% (inactive) | 36% (inactive) | 60% (inactive) | 44% (inactive) | 96% (active) | 31.6% (inactive) | 11% (inactive) | 20% (inactive) | 52.9% (inactive) | 34% (inactive) | 70% (active) | 4.3% (inactive) | 99% (active) | 99% (active) | 39.2% (inactive) | 22% (inactive) | 39% (inactive) | 44.2% (inactive)
S=C=Nc1cccc(Cl)c1 | -17% (inactive) | 84% (active) | 85.2% (active) | -7% (inactive) | 90% (active) | 86% (active) | -10% (inactive) | 90% (active) | 88.8% (active) | 35% (inactive) | 65% (inactive) | 80.3% (active) | 7% (inactive) | 89% (active) | 85.2% (active) | 2% (inactive) | 89% (active) | 79.3% (active)
CC(O[Si](c1ccccc1)(c1ccccc1)C(C)(C)C)[C@H](NC(=O)OC(C)(C)C)C(=O)O (some centres undefined) | -13% (inactive) | 58% (inactive) | 86% (active) | -4% (inactive) | 97% (active) | 86.3% (active) | 13% (inactive) | 47% (inactive) | 88% (active) | -15% (inactive) | 98% (active) | 89.6% (active) | -9% (inactive) | 95% (active) | 55.5% (inactive) | 1% (inactive) | 68% (inactive) | 92.9% (active)
CCCCCCCCCCCCCCCCCC(=O)[O][Hg][c]1ccccc1 | 33% (inactive) | 96% (active) | 90.7% (active) | 43% (inactive) | 98% (active) | 91.5% (active) | 100% (active) | 99% (active) | 94% (active) | 99% (active) | 100% (active) | 92.3% (active) | 99% (active) | 100% (active) | 90% (active) | 34% (inactive) | 100% (active) | 90.2% (active)
CSc1ncc(COP(=S)(OCc2cnc(SC)nc2N)OCc2cnc(SC)nc2N)c(N)n1 | -1% (inactive) | -2% (inactive) | -39.3% (inactive) | 15% (inactive) | -6% (inactive) | -5.35% (inactive) | 1% (inactive) | 3% (inactive) | -15.9% (inactive) | 8% (inactive) | -3% (inactive) | 23.9% (inactive) | -1% (inactive) | -3% (inactive) | -2.3% (inactive) | -1% (inactive) | 9% (inactive) | 23% (inactive)
CC1(C)C(=O)C=CC2(C)C1CC(O)C1(C)C2CCC2(C)C(c3ccoc3)OC(=O)C3OC321 (centres undefined) | 15% (inactive) | 16% (inactive) | 86.8% (active) | 4% (inactive) | 12% (inactive) | 86.5% (active) | 11% (inactive) | 52% (inactive) | 82.7% (active) | 4% (inactive) | 8% (inactive) | 76.5% (active) | 3% (inactive) | 12% (inactive) | 82.2% (active) | 16% (inactive) | 18% (inactive) | 44.5% (inactive)
CC1(C)OC2OC3C(CN(CCCl)Cc4ccccc4)OC(c4ccccc4)OC3C2O1 (centres undefined) | 5% (inactive) | 18% (inactive) | 5.3% (inactive) | -26% (inactive) | -4% (inactive) | 8.75% (inactive) | -10% (inactive) | 31% (inactive) | -0.9% (inactive) | -2% (inactive) | -1% (inactive) | 33.8% (inactive) | 0% (inactive) | 23% (inactive) | -2.9% (inactive) | -23% (inactive) | 49% (inactive) | 14.2% (inactive)
[C-]#[O+].[C-]#[O+].[C-]#[O+].[CH3][Sn]([c]1ccccc1)[c]1ccccc1.[Co].c1ccc([PH+](c2ccccc2)c2ccccc2)cc1 | 99% (active) | 99% (active) | 99.5% (active) | 99% (active) | 100% (active) | 99.5% (active) | 99% (active) | 100% (active) | 99.5% (active) | 99% (active) | 99% (active) | 99% (active) | 99% (active) | 99% (active) | 99.5% (active) | 99% (active) | 99% (active) | 99.3% (active)
CC12CCC(O)CC1CCC1C2CCC2(C)C1CC1CC(=O)OC12 (centres undefined) | 82% (active) | 98% (active) | 98.5% (active) | 58% (inactive) | 98% (active) | 85.3% (active) | 83% (active) | 98% (active) | 99% (active) | 57% (inactive) | 99% (active) | 98.8% (active) | 72% (active) | 98% (active) | 98.9% (active) | 85% (active) | 98% (active) | 97.2% (active)
